How the values were obtained:
Details in all cases: concentration: 1 μM, replicates: in singlicate; n = 1
PLK2 = tested on: PLK2
PLK3 = tested on: PLK3
PLK4 = tested on: PLK4
PRKCD = tested on: PRKCD
PRKCE = tested on: PRKCE
PRKCH = tested on: PRKCH
PRKCI = tested on: PRKCI
PRKCQ = tested on: PRKCQ
PRKD1 = tested on: PRKD1
PRKD2 = tested on: PRKD2
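Also: KINOMEscan kinase panel screen.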

Compound	%Inh (PLK2) [%]	%Inh (PLK3) [%]	%Inh (PLK4) [%]	%Inh (PRKCD) [%]	%Inh (PRKCE) [%]	%Inh (PRKCH) [%]	%Inh (PRKCI) [%]	%Inh (PRKCQ) [%]	%Inh (PRKD1) [%]	%Inh (PRKD2) [%]
c1ccc(Oc2ccc(Nc3ccnc4cc(-c5ccc(CNCCN6CCOCC6)o5)ccc34)cc2)nc1 [GW567145]	0	0	43	0	12	4	39	4	0	13
Cl.c1ccc(-c2ccc3c(Nc4ccc5[nH]ncc5c4)ccnc3c2)nc1 [GW440137]	0	0	7	4	5	0	17	0	3	12
COc1ccc(Nc2nccc(N3CCC(NC(=O)Nc4cccc(OC)c4)C3)n2)cc1 (stereo not shown) [GSK1379742]	0	0	0	1	0	5	0	0	3	0
O=C(Nc1cccc(Oc2ccc3nc(NC(=O)C4CC4)cn3n2)c1)c1ccccc1C(F)(F)F	0	4	0	3	6	0	28	0	0	0
Cc1ccc(C(=O)N2CC[C@@H](O)C2)cc1-n1c(C)cc(OCc2ccc(F)cc2F)c(Br)c1=O	0	0	0	0	0	0	2	0	0	0
C[C@@H](Oc1cc(-n2cnc3cc(-c4ccnc(NCCS(C)(=O)=O)c4)ccc32)sc1C(N)=O)c1ccccc1Cl [GSK907232]	99.2	99.4	32	11	3	0	9	31	0	0
COc1cccc(-c2ccc3c(NC(=O)C4CC4)n[nH]c3n2)c1 [SB-710903]	0	0	6	0	23	10	11	0	0	0
Fc1ccc(-c2ncn(C3CCNCC3)c2-c2ccnc(Oc3ccc(-c4ccccc4)cc3)n2)cc1 [SB-245391]	28	17	27	32	40	0	54	0	0	0
CC(C)c1nc(-c2cccc(NS(=O)(=O)c3c(F)cccc3F)c2F)c(-c2ccnc(Nc3ccc(N4CCOCC4)nc3)n2)s1 [GSK2008607]	0	4	100	0	0	22	36	18	93.8	99.2
Cl.NC(=O)c1cccc(Nc2nccc(Nc3ccc(Oc4c(Cl)cccc4Cl)c(Cl)c3)n2)c1 [GW659009]	0	30	0	0	0	0	0	0	0	0
COCCOCCOc1cc2ncc3c4ccc(C#N)cc4[nH]c3c2cc1OC	0	0	13	0	11	0	33	35	0	0
Cl.c1ccc(-c2ccc3c(Nc4ccc5[nH]ccc5c4)ccnc3c2)nc1 [GW440138]	0	0	9	0	11	12	0	0	1	2
COc1ccc(-c2coc3ccc(-c4nnc(SCc5ccc(OC)c(C(F)(F)F)c5)o4)cc23)cc1	15	14	8	9	0	0	0	0	0	0
Nc1n[nH]c2cnc(-c3ccccc3)cc12 [SB-642124]	49	43	1	17	24	38	4	45	5	4
O=C(Nc1n[nH]c2nc(-c3ccc(O)cc3)ccc12)C1CC1 [SB-710363]	10	0	30	37	45	19	0	16	0	0
CN(c1ccc(NC(=O)Nc2cc(C(F)(F)F)ccc2F)cc1)c1ccnc(Nc2ccc(S(N)(=O)=O)cc2)n1 [GW809893]	54	56	97.6	0	0	0	29	9	0	10

— article PMC5540273 (PLoS ONE, 2017)
